KCNQ2 block – rat KCNQ2 potassium channel inhibitors, primary screen, cell-based, CHO-K1, FluxOR thallium flux, B-score; Potassium voltage-gated channel subfamily KQT member 2 (Rattus norvegicus), O88943; 20 min; stronger effect = lower value; B-score at 10 µM; hit rate 1.1% among 310,000;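 active means fluorescence ratio B-score at most minus 3 library SDs, with starting brightness B-score within 2 library SDs, cut at about -5.5 in these data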
Target sequence (O88943 whole entry, looked up): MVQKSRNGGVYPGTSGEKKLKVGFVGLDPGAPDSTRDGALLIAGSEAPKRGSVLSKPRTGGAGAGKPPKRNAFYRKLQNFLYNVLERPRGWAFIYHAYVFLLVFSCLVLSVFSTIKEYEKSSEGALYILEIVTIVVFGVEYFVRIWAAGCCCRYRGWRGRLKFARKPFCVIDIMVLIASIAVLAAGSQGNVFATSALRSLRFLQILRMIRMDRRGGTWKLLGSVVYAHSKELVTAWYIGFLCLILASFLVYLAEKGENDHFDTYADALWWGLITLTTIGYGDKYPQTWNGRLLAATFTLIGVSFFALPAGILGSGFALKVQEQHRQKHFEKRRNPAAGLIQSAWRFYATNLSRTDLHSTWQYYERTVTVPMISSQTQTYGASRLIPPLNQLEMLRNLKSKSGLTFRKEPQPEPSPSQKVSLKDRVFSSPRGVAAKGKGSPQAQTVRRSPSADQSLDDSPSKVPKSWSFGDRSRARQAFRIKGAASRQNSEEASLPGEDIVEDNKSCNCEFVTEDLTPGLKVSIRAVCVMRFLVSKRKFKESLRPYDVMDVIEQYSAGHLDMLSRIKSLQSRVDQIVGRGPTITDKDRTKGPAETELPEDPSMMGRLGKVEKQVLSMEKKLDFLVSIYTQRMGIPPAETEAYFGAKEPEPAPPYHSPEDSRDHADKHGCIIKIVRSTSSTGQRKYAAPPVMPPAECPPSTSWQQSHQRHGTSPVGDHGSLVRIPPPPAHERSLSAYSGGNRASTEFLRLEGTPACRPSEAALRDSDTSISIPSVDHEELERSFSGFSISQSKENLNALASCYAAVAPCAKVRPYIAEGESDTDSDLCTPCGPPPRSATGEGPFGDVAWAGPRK
KCNQ2 pot – potentiators of rat KCNQ2 potassium channel; Potassium voltage-gated channel subfamily KQT member 2 (Rattus norvegicus), O88943; CHO-K1 KCNQ2, FluxOR thallium flux fluorescence; stronger effect = higher value; B-score at 10 µM; hit rate 0.54% among 310,000;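 active means fluorescence ratio B-score at least 3 SD of library B-scores, with initial fluorescence B-score within 3 of them, cut at about 5.3 in these data; same plate scores as AID 2156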;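 further: B-score of peak minus minimum over baseline fluorescence ratio after K+ and Tl+ stimulus; positive B-score means potentiation of KCNQ2 with more thallium influx and brighter signal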
The depositor's hits bear a star; i = inactive; . = no result shown. An excerpt weighted towards active compounds, which were near 1.6% of everything screened.

SMILES	KCNQ2 block	KCNQ2 pot
O=C(NC(=S)N1CCN(Cc2ccc3c(c2)OCO3)CC1)c1ccc(Cl)cc1	i	8.9*
CCCOCc1ccc(O)c2ncccc12	i	3.8
COc1ccc(-c2n(Cc3ccccc3)c3ccccc3[n+]2Cc2ccccc2)cc1	-6*	-6
O=C(OCC(=O)N1CCCC1=O)C1COc2ccccc2O1 (stereo not given)	i	.
O=C(O)c1nn(-c2ccccc2-c2n[nH]c(=O)[nH]c2=O)c(=O)[nH]c1=O	i	.
CCC(C)(O)c1[nH]c2ccc(C(=O)OC)cc2c1C (stereo not given)	i	0.88
O=C(OCCNC(=O)c1ccc2ccccc2n1)c1ccc(F)cc1	-7.3*	-7.3
CCOC(=O)C1(CCOc2ccccc2)CCN(C(=O)CCSC)CC1	i	1.2
CC(=O)c1ccc(OCC(=O)Nc2c(C)nn(-c3ccccc3)c2C)cc1	i	0.34
O=C(NNc1cccc(Cl)n1)c1ccccc1CC[N+](=O)[O-]	i	.
O=C(NCCOc1ccc(Cl)cc1)c1ccc2ccccc2n1	-6.3*	-6.3
COc1ccc(CCNC(=O)CSc2nc(-c3ccco3)cc(C(F)(F)F)n2)cc1OC	i	0.16
CN(C)CCCn1c(SCC(=O)N2c3ccccc3Sc3ccccc32)nc2ccccc2c1=O	-6.4*	-6.4
O=C1c2ccccc2OC2(C=Cc3ccccc3O2)N1Cc1ccccc1 (stereo not given)	-8.3*	-8.3
COc1ccc(-c2cc3nc(-c4ccccc4)cc(N4CCC5(CC4)OCCO5)n3n2)cc1	-6.5*	-6.5
O=C(NC1CCN(Cc2ccccc2)CC1)c1cn(-c2ccccc2)nc1-c1cccnc1	i	0.71
O=C(CCCN1C(=O)c2ccccc2C1=O)NCCc1ccc(OC(F)F)cc1	i	.
O=C(NC(Nc1nc2ccc([N+](=O)[O-])cc2s1)(C(F)(F)F)C(F)(F)F)c1cccnc1	i	1.3
O=C(CN1CCN(S(=O)(=O)c2ccc(Br)cc2)CC1)N/N=C/c1cccnc1	i	0.01
Cc1nc2c(ncn2-c2ccccc2)c(=O)n1NC(=O)CN1CCCCC1	i	.
COc1ccc(C(=O)NCCS(=O)(=O)N2CCOCC2)cc1	i	.
CCOC(=O)c1c(NC(=O)c2ccco2)sc2c1CCCCC2	i	2.4
O=C(Nc1ccccc1)OC1CC2CC1C1CCCC21 (stereo not given)	i	.
COc1cc2ccc3c(CCN(C)C)cc(OC)c(OC)c3c2cc1OC	i	1.3
CCOc1ccc(N(CC(=O)N/N=C/c2ccccn2)S(=O)(=O)c2ccc(Cl)cc2)cc1	i	.
SMILES	KCNQ2 block	KCNQ2 pot
CCOc1cccc2cc(C(=O)NCc3ccccc3)c(=N)oc12	i	.
COc1cc(/C=C/c2ccc3cccc(OC)c3n2)c(OC(C)=O)c([N+](=O)[O-])c1	-5.6*	-5.6
Oc1ccc(-c2nc(-c3ccc(O)c(O)c3)cs2)cc1	-5.6*	-5.6
c1ccc(-c2cc3c(N4CCN(c5ccccc5)CC4)ncnc3s2)cc1	-7.7*	-7.7
CC(=O)c1ccc(NC(=S)N2CCCC(CO)C2)cc1 (stereo not given)	i	13*
COc1ccc(CN2CCC(C(=O)c3cccc(Cl)c3)CC2)cc1	i	0.01
CCc1nnc2c(N(C)S(=O)(=O)c3ccc(C)cc3)nc3ccccc3n12	i	1.4
CCCn1c(=O)c(C(=O)NCCc2ccc(OC)c(OC)c2)c(O)c2ccccc21	-6.2*	-6.2
O=C(/C=C/c1cccs1)NCc1ccccc1	i	.
O=C(c1noc2c1CSc1ccccc1-2)N1CCN(c2ccc(Cl)cc2)CC1	-7*	-7
Cc1ccc(Nc2nnc(SCC(=O)NCCN3C(=O)CSC3=O)s2)cc1C	i	1.9
COc1cccc(C(=O)NCCS(=O)(=O)N2CCN(C(=O)c3ccco3)CC2)c1	i	1.5
O=c1[nH]c(C(F)(F)F)nc2ccccc12	i	0.68
COc1cccc(CNc2ccc(S(N)(=O)=O)cc2)c1OCc1ccccc1F	i	9.3*
O=c1cc(CN2CCN(Cc3ccc(F)cc3)C(CCO)C2)[nH]c2ccccc12 (stereo not given)	i	0.23
COc1ccc(NC(=O)N(C2CCCCC2)C(C)c2ccco2)c(OC)c1 (stereo not given)	-8.2*	-8.2
O=C(NCCC(=O)N1CCc2ccccc21)c1ccccc1Cl	i	.
Cc1ccc(C(C(=O)NC2CCCCC2)N(CCCN2CCOCC2)C(=O)c2snc(C(N)=O)c2N)cc1 (stereo not given)	i	0.14
Cc1ccc(O)c(C2=NNC(c3ccc(Cl)cc3)C2)c1 (stereo not given)	i	.
Cc1ccc(-c2cc(C(=O)NC3=NCCS3)c3cc(Br)ccc3n2)o1	-6.3*	-6.3
CC(C)(c1ccccc1)c1ccc(OCC(O)CNC2CCN(Cc3ccccc3)CC2)cc1 (stereo not given)	-8.3*	-8.3
COc1ccc(-c2nc(CS(=O)CC(=O)NC3CCC(C)CC3)c(C)o2)cc1OC (stereo not given)	i	0.26
CC(NC(=O)C1CCCN(S(=O)(=O)N2CCOCC2)C1)c1ccccc1 (stereo not given)	i	.
Cc1nc(C(C)NC(=O)c2cc(COc3ccc(C)c(C)c3)on2)c(C)s1 (stereo not given)	i	.
CCc1nc(NC(=O)NS(=O)(=O)c2ccccc2C(=O)OC)nc(OC)n1	i	2.3
SMILES	KCNQ2 block	KCNQ2 pot
CCOC(=O)C1=C(C)NC(C)=C(C(=O)OCC)C1/C=C/c1ccccc1OC	i	1.3
COc1ccccc1N1N=C(c2ccc([N+](=O)[O-])cc2)CC1c1ccccc1 (stereo not given)	-6.9*	-6.9
CCc1ccc(OCC(=O)Nc2ccncc2)c(Br)c1	i	3.2
Cc1ccc(-c2ccc(/C=N\NC(=O)c3cc4c(ccc5ccccc54)o3)o2)cc1[N+](=O)[O-]	i	0.08
C[C@H]1[C@H](C)CC[C@]2(C(=O)O)CC[C@]3(C)C(=CC[C@@H]4[C@@]5(C)C[C@@H](O)[C@H](O)C(C)(C)[C@@H]5CC[C@]43C)[C@H]12	i	0.58
O=C(O)CCCC(=O)N1CC(=O)Nc2ccccc21	i	1.7
CC(C)N1CCc2c(sc(NC(=O)c3cc(-c4cccs4)nc4ccccc34)c2C(N)=O)C1	-6.4*	-6.4
CCN(CC)c1ccc(/C=N/N2CCN(Cc3ccc(C)cc3)CC2)c(O)c1	-6.2*	-6.2
Cc1cc(C(=O)CSc2nc3ccccc3[nH]2)c(C)n1C	i	.
Cc1ccc(N2C(=O)N(CC(=O)NC(c3ccccc3)c3ccccc3)C(=O)C2C)cc1 (stereo not given)	-6*	-6
O=C(NCC1COc2ccccc2O1)c1cccs1 (stereo not given)	i	.
CCc1ccccc1NC(=O)c1ccc(S(=O)(=O)NCC2CCCO2)cc1 (stereo not given)	i	.
CCn1nc(C(=O)OC(C(=O)c2c[nH]c3ccccc23)c2ccccc2)c2ccccc2c1=O (stereo not given)	-8*	-8
Cc1nc(N2CCN(c3ccccn3)CC2)c2c(C)c(C(=O)Nc3c(C)cc(Br)cc3C)sc2n1	-7.9*	-7.9

Bioassay records (PubChem BioAssay)
